According to PubChem BioAssay:
Several values for one entry are separate records, joined by “and”; a condition that tells them apart may be missing. Equal values may be shown once. Activity calls are given as the source filed them. Cut-off read from the data, not from the text of the source, unless noted: active = nuclear beta-catenin stimulation mostly above about 4.2% (no sharp cut-off); inactive = mostly below about 10%.

Experiments:
[1] = polyglutamine-triggered caspase-3 activation inhibitors, cell-based (AID 1583); conditions: polyglutamine-induced caspase-3 activation, cell assay; stronger effect = higher value;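 tested at 10 µM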
[2] = suppressors of polyQ aggregation in yeast, 75Q-TubU reporter (AID 1593); conditions: Yeast 75Q polyglutamine aggregation reporter
[3] = inhibitors of mitochondrial cytochrome c release, biochemical, purified mitochondria (AID 1603); conditions: stronger effect = lower value;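 note: mouse liver mitochondria challenged with calcium chloride; signal normalized to the plate average as 100%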
[4] = inhibitors of polyQ protein aggregation (AID 1604); conditions: polyglutamine-induced protein aggregation inhibition assay; stronger effect = higher value; tested at 2.5 µM
[5] = enhancers of glutamate uptake in motor neurons, MN-1 cell line (AID 1612); conditions: MN-1 motor neuron cells, stronger effect = higher value;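 note: tested at 1 µM final; 0% = mean of DMSO vehicle wells on each plate; positive means more glutamate uptake than control and negative means less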
[6] = suppressors of polyglutamine aggregation in yeast, 75Q-TubH (AID 1616); conditions: S. cerevisiae 75Q-TubH polyglutamine aggregation suppression; stronger effect = higher value
[7] = stimulators of nuclear beta-catenin in C2C12, primary screen, imaging, WNT3A-conditioned medium, mouse C2C12, NPC library (AID 1117326); conditions: stronger effect = higher value
[8] = stimulators of insulin release from INS-1E, primary screen, cell-based, 5 mM glucose, NPC library (AID 1117329;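 active = compound raises insulin release from rat beta cells at 5 mM glucose, no numeric limit stated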); conditions: rat INS-1E insulin secretion, at 10 µM, stronger effect = higher value
[9] = growth inhibition of GSK3B-pretreated HCT116 cells – cell-based, CellTiter-Glo, 0.2 to 20 µM (AID 1117336;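 active = compounds lowering colon cancer cell viability after pretreatment blocking the GSK3B kinase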); conditions: HCT116 viability after GSK3B inhibitor, at 20 µM, stronger effect = higher value
[10] = inhibition of endothelial tube formation, primary screen, imaging, VEGF stimulated, CD31 staining, tube area, NPC library (AID 1117340;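 active = compound that reduces growth-factor-driven endothelial tube area in a mixed cell culture, no cutoff stated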); conditions: VEGF-stimulated ADSC/ECFC co-culture, at 10 µM, stronger effect = higher value
[11] = glucagon-like peptide 1 release enhancers, primary assay, NCI-H716 cell line, NPC library (AID 1117341;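 active = compound raises GLP1 secretion from the human gut endocrine cells, with no numeric limit stated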); conditions: NCI-H716 cells, at 10 µM, stronger effect = higher value
[12] = HCT116 colon cancer cell growth inhibition, primary screen, CellTiter-Glo luminescence, NPC library (AID 1117342;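 active = compounds that lower survival of HCT116 colon cancer cells in the luminescence readout, no numeric limit stated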); conditions: at 20 µM (top of the series)
[13] = CellTiter-Glo luminescent readout of SW480 viability loss, NPC library primary (AID 1117343;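 active = compounds that lower viability of the colon cancer cells in the luminescence readout, with no numeric limit stated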); conditions: CellTiter-Glo luminescence; at 20 µM (top of the series)
[14] = decreased DLD-1 cellular survival, CellTiter-Glo luminescent readout, NPC compound collection, primary HTS (AID 1117346;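 active = compounds that lower survival of DLD-1 colon cancer cells in the luminescence readout, no cutoff given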); conditions: DLD-1 viability, CellTiter-Glo luminescence; at 20 µM (top of the series)
[15] = target: 6-phosphogluconate dehydrogenase, decarboxylating (Homo sapiens) (UniProt P52209); test: 6PGD enzyme inhibitors, primary screen, biochemical, human, recombinant enzyme, NADPH absorbance (AID 1159550;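 active = at least 20% inhibition of 6-phosphogluconate dehydrogenase activity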); conditions: recombinant 6PGD, NADPH absorbance 341 nm; at 10 µM; stronger effect = higher value
6-phosphogluconate dehydrogenase, decarboxylating (Homo sapiens), sequence (P52209 whole entry, looked up): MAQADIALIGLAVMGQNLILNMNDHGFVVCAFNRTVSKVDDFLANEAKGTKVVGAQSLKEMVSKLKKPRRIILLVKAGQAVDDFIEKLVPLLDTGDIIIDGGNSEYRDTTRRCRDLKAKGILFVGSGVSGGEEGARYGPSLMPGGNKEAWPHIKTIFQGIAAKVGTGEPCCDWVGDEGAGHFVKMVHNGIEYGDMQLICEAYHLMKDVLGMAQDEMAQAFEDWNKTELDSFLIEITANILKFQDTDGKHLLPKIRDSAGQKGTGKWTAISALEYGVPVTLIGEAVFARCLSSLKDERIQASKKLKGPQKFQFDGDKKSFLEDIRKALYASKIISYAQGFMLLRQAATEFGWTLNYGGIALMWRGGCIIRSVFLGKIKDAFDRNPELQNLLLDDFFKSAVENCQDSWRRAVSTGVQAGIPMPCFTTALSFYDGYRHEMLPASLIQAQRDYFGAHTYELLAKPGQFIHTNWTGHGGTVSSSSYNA

[16] = differential killing of epithelial or mesenchymal cells, primary screen, imaging, PC-3E GFP, TEM4-18 mCherry, co-culture (AID 1345086;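 active = compounds killing one labelled cell type while sparing the other, by normalised counts and ratio limits, not self-fluorescent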;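 note: cells exposed to compound for 72 h before imaging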;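 for red/green cell ratio (normalised): normalised mesenchymal count divided by normalised epithelial count so high means epithelial killing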); conditions: imaging cell counts, at 1 µM
[17] = survival rescue of mitochondrial mutant cells in low glucose, primary screen, MELAS cybrids, Rieske KO mouse fibroblasts, CellTiter-Glo (AID 1508586;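 active = mean z-score across replicates of 1.96 or higher in either the MELAS or the Rieske mutant cell line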;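 note: z relative to plate mean and SD of compound and empty wells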)
[18] = target: NAD(+) hydrolase SARM1 (Homo sapiens) (UniProt Q6SZW1); test: SARM1 TIR NADase inhibitors, cell lysate, NAD-Glo luminescence (AID 1508614;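 active = compound whose remaining NAD level is above about 45 nM, limit read from the data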;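 note: higher remaining NAD means stronger inhibition of SARM1 NADase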); conditions: SAM-TIR HEK293T lysate NADase, at 1 µM, stronger effect = higher value
NAD(+) hydrolase SARM1 (Homo sapiens), sequence (Q6SZW1 whole entry, looked up, the tested form may be a part): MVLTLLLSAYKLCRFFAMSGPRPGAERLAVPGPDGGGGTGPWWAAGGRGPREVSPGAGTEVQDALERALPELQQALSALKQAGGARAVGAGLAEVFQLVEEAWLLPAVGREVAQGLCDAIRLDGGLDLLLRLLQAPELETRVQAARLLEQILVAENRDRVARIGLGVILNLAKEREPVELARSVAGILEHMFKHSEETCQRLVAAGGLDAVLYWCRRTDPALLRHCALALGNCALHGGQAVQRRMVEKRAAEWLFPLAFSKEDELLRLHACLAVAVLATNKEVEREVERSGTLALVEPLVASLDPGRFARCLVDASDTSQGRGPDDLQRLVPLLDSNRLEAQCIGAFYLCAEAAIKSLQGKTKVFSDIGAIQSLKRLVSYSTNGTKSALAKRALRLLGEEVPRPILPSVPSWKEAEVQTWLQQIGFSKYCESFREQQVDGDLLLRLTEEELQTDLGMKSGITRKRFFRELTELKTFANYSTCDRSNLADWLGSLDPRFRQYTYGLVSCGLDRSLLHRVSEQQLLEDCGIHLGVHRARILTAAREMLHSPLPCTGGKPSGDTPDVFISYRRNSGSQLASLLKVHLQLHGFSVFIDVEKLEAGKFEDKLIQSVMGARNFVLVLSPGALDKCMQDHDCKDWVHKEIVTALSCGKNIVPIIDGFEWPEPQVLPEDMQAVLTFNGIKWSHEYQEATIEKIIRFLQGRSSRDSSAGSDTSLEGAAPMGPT

[19] = target: Mitogen-activated protein kinase 7 (Homo sapiens) (UniProt Q13164); test: ERK5 transactivation activators in reporter cells, primary screen, cell-based, HTS (AID 1508626;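 active = luciferase signal above three times the same-plate solvent-only control wells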;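 note: luciferase driven by Gal4-ERK5 fusion binding five Gal4 sites before minimal TATA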); conditions: HeLa Gal4-ERK5 transactivation, 18 h, at 5 µM, stronger effect = higher value
Mitogen-activated protein kinase 7 (Homo sapiens), sequence (Q13164 whole entry, looked up, the tested form may be a part): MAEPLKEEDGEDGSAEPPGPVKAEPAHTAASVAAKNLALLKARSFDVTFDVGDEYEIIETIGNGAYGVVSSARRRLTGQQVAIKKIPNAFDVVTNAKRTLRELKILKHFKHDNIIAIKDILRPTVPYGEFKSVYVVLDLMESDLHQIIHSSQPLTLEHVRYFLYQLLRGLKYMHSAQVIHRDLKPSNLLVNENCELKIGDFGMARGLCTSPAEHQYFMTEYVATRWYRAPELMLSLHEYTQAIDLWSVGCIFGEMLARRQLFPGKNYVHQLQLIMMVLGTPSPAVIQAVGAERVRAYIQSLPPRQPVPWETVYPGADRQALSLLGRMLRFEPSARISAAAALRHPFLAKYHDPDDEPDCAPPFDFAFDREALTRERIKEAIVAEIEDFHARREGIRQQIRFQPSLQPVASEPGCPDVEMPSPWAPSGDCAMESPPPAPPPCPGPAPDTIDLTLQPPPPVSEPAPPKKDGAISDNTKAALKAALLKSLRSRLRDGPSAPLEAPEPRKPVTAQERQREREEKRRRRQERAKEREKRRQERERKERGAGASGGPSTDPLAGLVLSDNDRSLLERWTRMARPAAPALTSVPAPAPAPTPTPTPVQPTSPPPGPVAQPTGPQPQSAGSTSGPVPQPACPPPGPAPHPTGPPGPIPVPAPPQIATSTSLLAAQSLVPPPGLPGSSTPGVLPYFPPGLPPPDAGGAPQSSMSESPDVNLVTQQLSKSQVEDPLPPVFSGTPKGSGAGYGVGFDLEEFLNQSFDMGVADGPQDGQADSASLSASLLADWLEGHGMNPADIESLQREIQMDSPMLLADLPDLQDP

Clc1cccc(Cl)c1NC1=NCCN1
inhibition [1]: 5.5% | score [2]: 1.4 | cytochrome c release ratio [3]: 1.31 | inhibition of aggregation [4]: 86.9% | glutamate uptake change [5]: 13.8% | aggregation suppression score [6]: 1.85 | nuclear beta-catenin stimulation ([7]; at 10 µM): 0.7% (inactive) | nuclear beta-catenin stimulation ([7]; stimulation, at 2 µM): 0.7% | insulin secretion stimulation [8]: 1.9% (inactive) | viability decrease [9]: -10.4% (inactive) | tube area decrease [10]: -5.1% (inactive) | GLP1 secretion stimulation [11]: 1% (inactive) | inhibition of viability [12]: -0.6% (inactive) | viability decrease (inhibition) [13]: -15.3% (inactive) | viability decrease (inhibition) [14]: -4.9% (inactive) | inhibition [15]: 13.3% (inactive) | red/green cell ratio (normalised) ([16]; actives lie on both sides, counts scaled to control wells, 1 = unselective): 1.14 (inactive) | normalised cell number ([16]; measured here: epithelial PC-3E GFP cell survival): 1.33 | normalised cell number ([16]; measured here: mesenchymal TEM4-18 mCherry cell survival): 1.52 | z-score ([17]; MELAS cybrid survival, CellTiter-Glo 48 h, stronger effect = higher value): -0.353 (inactive) and 0.0276 (inactive) and 0.719 (inactive) | z-score ([17]; Rieske KO mouse fibroblast survival, CellTiter-Glo 72 h): 0.516 and -0.377 and -0.412 | remaining NAD [18]: 10 nM (inactive) | luciferase signal [19]: 64 AU (inactive)

CCC1(c2cnc[nH]2)Cc2ccccc2C1
nuclear beta-catenin stimulation ([7]; at 10 µM): 1.2% (inactive) | nuclear beta-catenin stimulation ([7]; stimulation, at 2 µM): 1.5% | insulin secretion stimulation [8]: 13.1% (inactive) | viability decrease [9]: 38% (inactive) | tube area decrease [10]: 22.4% (inactive) | GLP1 secretion stimulation [11]: -3.3% (inactive) | inhibition of viability [12]: -0.4% (inactive) | viability decrease (inhibition) [13]: 19.3% (inactive) | viability decrease (inhibition) [14]: 38.2% (inactive)

CC(=O)N(CC(=O)N(C)C)c1ccccc1
nuclear beta-catenin stimulation ([7]; at 10 µM): -1.1% (inactive) | nuclear beta-catenin stimulation ([7]; stimulation, at 2 µM): 3.8% | insulin secretion stimulation [8]: -0.5% (inactive) | viability decrease [9]: -5.9% (inactive) | tube area decrease [10]: 3.9% (inactive) | GLP1 secretion stimulation [11]: -1.1% (inactive) | inhibition of viability [12]: -4.93% (inactive) | viability decrease (inhibition) [13]: 36.7% (inactive) | viability decrease (inhibition) [14]: -21.1% (inactive)

CC[C@H]1CN2CCc3cc(OC)c(OC)cc3[C@@H]2C[C@@H]1C[C@H]1NCCc2cc(OC)c(OC)cc21
nuclear beta-catenin stimulation ([7]; at 10 µM): 12.4% (inactive) | nuclear beta-catenin stimulation ([7]; stimulation, at 2 µM): 9.1% | insulin secretion stimulation [8]: 13.4% (inactive) | viability decrease [9]: 82.1% (active) | tube area decrease [10]: 110% (active) | GLP1 secretion stimulation [11]: 2.4% (inactive) | inhibition of viability [12]: 84.8% (active) | viability decrease (inhibition) [13]: 115% (active) | viability decrease (inhibition) [14]: 97% (active) | inhibition [15]: 6.15% (inactive) | remaining NAD [18]: 10 nM (inactive) | luciferase signal [19]: 24 AU (inactive)
